# A number with no mark means an inactive call. The call rests on the fitted dose curve. Where a SMILES comes first, the peptide text is derived from it.
# Assay: qHTS assay to identify small molecule agonists of the sonic hedgehog signaling (Shh) pathway (AID 1259368);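 further: NIH/3T3-derived 3T3Gli1-Luc cells carrying a stable Gli1-driven firefly luciferase reporter; nearly all actives have a fitted effect of over 15% in size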
# Conditions: NIH/3T3 Gli1-Luc reporter, luciferase, 24 h, stronger effect = higher value; series mostly up to 92.4 µM; activity change: at the top concentration
# From the text: National Center for Advancing Translational Sciences [NCATS]
# NIH Chemical Genomics Center [NCGC]
# U.S. Environmental Protection Agency [EPA]
# National Institutes of Environmental Health Sciences [NIEHS]
# National Toxicology Program [NTP]
# The sonic hedgehog (Shh) pathway is essential for normal embryonic development. Dysregulation of the Shh pathway can cause severe developmental defects in organs. Therefore chemicals that interfere with the pathway are potential developmental toxicants. A cell line designated 3T3Gli1-Luc (DMB/OARSA/CFSAN/FDA, Laurel, MD), a NIH/3T3 derived clone containing stably integrated Gli1-Luc reporter is used to detect chemical interference of the Shh pathway, by changes in the expression of the firefly Luc gene under the control of the Gli1 transcriptional response element. This cell line was used to screen Tox21 libraries for identifying and prioritizing the potential developmental toxicants that interfere Shh pathway.
# 3T3 Gli1-Luc cells were dispensed at 2,000 per well in 5uL of culture medium into white solid bottom 1536-well plates (Greiner Bio-One, Monroe, NC) using a Multidrop Combi (Thermo Scientific, Waltham, MA) dispenser. The assay plates were incubated at 37 C and 5% CO2 for 4hr, and then 23nL of compounds dissolved in DMSO and positive control were transferred using a Pintool station (Wako, San Diego, CA). The assay plates were incubated at 37C and 5% CO2 for 24hr. For luciferase read, 4uL of Amplite Luciferase reporter gene assay reagent (AAT Bioquest, Inc. Sunnyvale, CA) was added to each well of the assay plates using Flying Reagent Dispenser (FRD, Aurora Discovery, San Diego, CA) and incubated at room temperature for 30min. The luminescence signal was measured using a ViewLux plate reader (Perkin Elmer, Shelton, CT).
# On the % scale 0 is the no-effect control and ±100 the full control effect.
row,Compound,activity change
1,CC(C)CCOC(=O)c1ccccc1,-0.436%
2,c1ccc2cnccc2c1,-0.821%
3,NCC1(Cc2noc(=O)[nH]2)CCCCC1,0.611%
4,[O-][n+]1cccc(/C(Cl)=N/OC[C@@H](O)CN2CCCCC2)c1,0.114% [at 42.5 µM]
5,OC1(c2ccc(Cl)cc2)CCNCC1,1.11% [at 42.5 µM]
6,CCc1occc(=O)c1O,2.15%
7,Cc1c(NC(=O)c2cccnc2)c(=O)n(-c2ccccc2)n1C,-1.35% [at 42.5 µM]
8,CCCCOC(=O)C(C)O (stereo not given),-0.12%
9,C=CC/C=C/C,-1.47%
10,OCCN1CCOCC1,0.094%
11,COc1nc(N)nc2nc[nH]c12,-1.31%
12,CCOc1ccccc1OCC1CNCCO1 (stereo not given),-1.19% [at 42.5 µM]
13,CC1=C(C(=O)O)N2C(=O)[C@@H](NC(=O)[C@H](N)c3ccccc3)[C@H]2SC1,-0.168% [at 42.5 µM]
14,C=CCCCCCCCCC(=O)OCCCC,-0.218%
15,CC(=O)CC(=O)Nc1ccc(C)cc1C,0.15%
16,CCC[C@@H]1C[C@@H](C(=O)N[C@@H]([C@H]2O[C@H](SC)[C@H](O)[C@@H](O)[C@H]2O)[C@@H](C)O)N(C)C1,-0.518% [at 42.5 µM]
17,CC1=C(O)C(=O)C(C)O1 (stereo not given),-0.141%
18,CC(C)c1ccc(C=O)cc1,0.0838%
19,OCC(O)CN1CCN(c2ccccc2)CC1 (stereo not given),0.73% [at 42.5 µM]
20,O=C1CCC(=O)N1Cl,-0.395%

row,Compound,activity change
1,O=C1CCCCO1,-0.0992%
2,COc1ccc2c(c1)c1c3n2CCN(C)C3=NCC1,0.2% [at 42.5 µM]
3,CC(=O)N[C@@H](CO)C(=O)N[C@@H](CC(=O)O)C(=O)N[C@@H](CCCCN)C(=O)N1CCC[C@H]1C(=O)O (Ac-SDKP-OH),-0.115% [at 42.5 µM]
4,CC/C=C\CCOC(=O)c1ccccc1O,0.984%
5,CCN1CCCC1CN (stereo not given),-0.58% [at 42.5 µM]
6,Cc1c(N)cccc1Cl,-0.399%
7,CN(C)CCCO[C@@H]1[C@H]2OC(C)(C)O[C@H]2O[C@@H]1C(O)CO (stereo not given in full),-0.44% [at 42.5 µM]
8,C[C@H]1[C@@H](c2ccccc2)NC(=O)N1C,0.534%
9,CC1CC(=O)CC(C)(C)C1 (stereo not given),0.203%
10,CC(C)(CO)C(O)C(=O)NCCCO (stereo not given),0.145%
11,O=C[O][Al]([O]C=O)[O]C=O,1.68%
12,CC1OCCC1=O (stereo not given),-0.172%
13,COS(=O)(=O)O,3.26%
14,C=CCCCC,-2.55%
15,CC(C)C[C@@H]1[C@H](c2ccccc2)OC(=O)N1CCCN1CCCCCC1,-0.322% [at 42.5 µM]
16,CCC(=O)c1c(O)cc(O)cc1O,-1.22% [at 42.5 µM]
17,CCC(C)C(=O)OCCc1ccccc1 (stereo not given),-0.51%
18,Cc1ccnc(N)c1,6.24%
19,COC(=O)CCCCC(CCSS/C(CCO)=C(\C)N(C=O)Cc1cnc(C)nc1N)SC(C)=O (stereo not given),-0.0883% [at 42.5 µM]
20,CCO[Si](CC)(OCC)OCC,0.0526%

# — PubChem BioAssay (Tox21)
